The supplement of paper PMC13380429

System: Vero E6 infected with SARS-CoV-2
Experiment: inhibition of SARS-CoV-2 cytopathic effect; higher = more antiviral protection, active = above 15
Conditions: 48 h

Measured: inhibition of SARS-CoV-2 cytopathic effect

O=C(Nc1ccc(-c2ccnc(Nc3ccc(N4CCOCC4)cc3)n2)cc1)C1CCCN1 (stereo not given)
inactive: 1 nM -1.37% | 8.33 nM -1.43% | 100 nM -0.97% | 833.33 nM -1.01% | 10000 nM 8.93%

CC(=O)/N=c1/[nH]c(C)c(-c2ccc(Cl)c(S(=O)(=O)NCCO)c2)s1
inactive: 1 nM 0.03% | 8.33 nM -0.02% | 100 nM 1.03% | 833.33 nM 1.81% | 10000 nM 2.47%

CCCNS(=O)(=O)Nc1ncnc(OCCOc2ncc(Br)cn2)c1-c1ccc(Br)cc1 [macitentan]
inactive: 1 nM 0.7% | 8.33 nM -1.57% | 100 nM -0.9% | 833.33 nM 1.28% | 10000 nM 4.76%

COc1ccc(-c2nc(N3CCOCC3)c3sc(CN(C)c4ncc(C(=O)NO)cn4)cc3n2)cn1
inactive: 1 nM -0.39% | 8.33 nM -5.36% | 100 nM -18.1% | 833.33 nM -20.7% | 10000 nM -21.4%

CC(C)c1nc(N(C)S(C)(=O)=O)nc(-c2ccc(F)cc2)c1/C=C/[C@@H](O)C[C@@H](O)CC(=O)O [rosuvastatin]
inactive: 1 nM -0.46% | 8.33 nM 0.22% | 100 nM -2.09% | 833.33 nM -3.33% | 10000 nM -2.75%

Nc1ccc(S(N)(=O)=O)cc1 [sulfanilamide]
inactive: 1 nM -4.21% | 8.33 nM -0.69% | 100 nM 4.19% | 833.33 nM 2.93% | 10000 nM 1.32%

CCC[S+]([O-])c1ccc2[nH]c(NC(=O)OC)nc2c1 (stereo not given) [albendazole-oxide]
inactive: 1 nM 3.02% | 8.33 nM 2.02% | 100 nM 0.87% | 833.33 nM 1.7% | 10000 nM 0.07%
